Reference: PubChem BioAssay (Tox21)
“And” between values parts separate entries of the source, which are not always exact repeats. Equal values may be shown once. Results filed as inconclusive are left out. Where a call stands in place of a potency, no number is given. A structure can be active in one record and inactive in another. The source made the active and inactive calls. Unless noted, the call rests on the fitted dose curve; in most records, active means well fitted curve in the direction sought with a large enough effect in the repeat runs; inconclusive means weak or mixed curves; inactive means no such curve, though single readings can be large; an effect the other way counts as inactive or inconclusive. Starred links: 1 amine or outer side, 2 acyl side, 3 side chain; linkers in the order of their positions; H or OH if unused. Positions of bridges follow the written chain, without caps; N, C: chain ends. Non-standard residues stand in square brackets, D forms with d. Residues, ends and D or L forms follow the SMILES beside them. Chains are numbered I, II in the order given. Actinocin(9to1) = Cc1c2oc3c(C)ccc(C(=O)[*:1])c3nc-2c(C(=O)[*:2])c(N)c1=O; NMeV = CN[C@H](C(=O)O)C(C)C; Sar = CNCC(=O)O

Experiments:
[1] = qHTS assay to identify small molecule agonists of the peroxisome proliferator-activated receptor delta (PPARd) signaling pathway - cell viability counter screen (AID 743211); further: nearly all actives have a fitted effect of over 55% in size; further: potency means the concentration at half of the fitted maximal effect
Outline: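 Read-out: CellTiter-Glo luminescence, 30 min RT, measured in the same wells as the beta-lactamase reporter. Cells: GeneBLAzer PPAR delta UAS-bla HEK293H, 3000 cells/well, compound exposure 17 h at 37C.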

[2] = target: Peroxisome proliferator-activated receptor delta (Homo sapiens) (UniProt Q03181); test: qHTS assay to identify small molecule agonists of the peroxisome proliferator-activated receptor delta (PPARd) signaling pathway (AID 743212; calls by dose curve)
Outline: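 A PPARd-bla HEK293H line with beta-lactamase under an Upstream Activator Sequence is treated with compounds at 37 C. Substrate loading for 2 h at room temperature precedes the fluorescence measurement.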

[3] = target: Peroxisome proliferator-activated receptor delta (Homo sapiens) (UniProt Q03181); test: qHTS assay to identify small molecule antagonists of the peroxisome proliferator-activated receptor delta (PPARd) signaling pathway (AID 743215; active means well fitted inhibition curve with a large enough effect in the signal ratio in the repeat runs, not every such curve was filed as active; the % refers to the signal ratio;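 further: cells stimulated with agonist L165041 at 300 nM final during compound exposure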; further: potency means the concentration at half of the fitted maximal effect)
Outline: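 HEK293H UAS-bla, PPARd; agonist L165041 300 nM final with cpd in DMSO; 37 C 17 h; FRET substrate, RT 2 h; fluorescence intensity.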

[4] = qHTS assay to identify small molecule antagonists of the farnesoid-X-receptor (FXR) signaling pathway - cell viability counter screen (AID 743221; active means well fitted cell-killing curve with a large enough effect in the repeat runs, not every such curve was filed as active; further: nearly all actives have a fitted effect of over 50% in size; further: potency means the concentration at half of the fitted maximal effect)
Outline: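 HEK 293T FXR-bla cells, 5 h pre-incubation; compound + CDCA 50 uM final, 16 h, 37 C; beta-lactamase FRET read first, then CellTiter-Glo luminescence, 30 min RT.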

[5] = target: Vitamin D3 receptor (Homo sapiens) (UniProt P11473); test: qHTS assay to identify small molecule agonists of the vitamin D receptor (VDR) signaling pathway (AID 743222; calls by dose curve; further: potency means the concentration at half of the fitted maximal effect)
Outline: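 In VDR-bla cells, compound-induced beta-lactamase expression is quantified by FRET substrate fluorescence. Treatment lasts 16 h at 37C; substrate develops 2 h at room temperature.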

[6] = target: Vitamin D3 receptor (Homo sapiens) (UniProt P11473); test: qHTS assay to identify small molecule antagonists of the vitamin D receptor (VDR) signaling pathway (AID 743223; active means well fitted inhibition curve with a large enough effect in the signal ratio in the repeat runs, not every such curve was filed as active; the % refers to the signal ratio; further: potency means the concentration at half of the fitted maximal effect)
Outline: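 Beta-lactamase reporter read-out: FRET substrate fluorescence after 2 h at room temperature, following 16 h exposure of VDR-bla cells to test compound plus 3 nM (final) 1alpha,25-dihydroxyvitamin D3 agonist at 37C.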

[7] = qHTS assay to identify small molecule agonists of the farnesoid-X-receptor (FXR) signaling pathway - cell viability counter screen (AID 743218); further: nearly all actives have a fitted effect of over 45% in size; further: potency means the concentration at half of the fitted maximal effect
Outline: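 Parallel cytotoxicity test: compound-treated (16 h, 37 C) HEK 293T FXR-bla reporter cells were lysed with CellTiter-Glo and luminescence recorded.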

[8] = target: Bile acid receptor (Homo sapiens) (UniProt Q96RI1); test: qHTS assay to identify small molecule agonists of the farnesoid-X-receptor (FXR) signaling pathway (AID 743220; active means well fitted activation curve with a large enough effect in the signal ratio in the repeat runs, not every such curve was filed as active; the % refers to the signal ratio)
Outline: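 Beta-lactamase reporter under UAS control in GeneBLAzer FXR HEK 293T cells (5000/well) measured with LiveBLAzer FRET substrate after 2 h at room temperature. Compound exposure lasted 16 h at 37C.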

[9] = qHTS assay to identify small molecule antagonists of the peroxisome proliferator-activated receptor delta (PPARd) signaling pathway - cell viability counter screen (AID 743213); further: nearly all actives have a fitted effect of over 50% in size; further: potency means the concentration at half of the fitted maximal effect
Outline: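 Viability counter-screen, qHTS format: PPARd-bla HEK293H, L165041 300 nM final, 17 h compound exposure at 37 C, CellTiter-Glo luminescence after 30 min RT.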

[10] = target: Bile acid receptor (Homo sapiens) (UniProt Q96RI1); test: qHTS assay to identify small molecule antagonists of the farnesoid-X-receptor (FXR) signaling pathway (AID 743217; active means well fitted inhibition curve with a large enough effect in the signal ratio in the repeat runs, not every such curve was filed as active; the % refers to the signal ratio)
Outline: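 GeneBLAzer FXR-UAS-bla HEK 293T, CDCA-stimulated (50 uM final). Compound treatment 16 h, 37 °C. Detection: beta-lactamase cleavage of B/G FRET substrate, fluorescence.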

Chain of Bile acid receptor (Homo sapiens) (Q96RI1 whole entry, looked up): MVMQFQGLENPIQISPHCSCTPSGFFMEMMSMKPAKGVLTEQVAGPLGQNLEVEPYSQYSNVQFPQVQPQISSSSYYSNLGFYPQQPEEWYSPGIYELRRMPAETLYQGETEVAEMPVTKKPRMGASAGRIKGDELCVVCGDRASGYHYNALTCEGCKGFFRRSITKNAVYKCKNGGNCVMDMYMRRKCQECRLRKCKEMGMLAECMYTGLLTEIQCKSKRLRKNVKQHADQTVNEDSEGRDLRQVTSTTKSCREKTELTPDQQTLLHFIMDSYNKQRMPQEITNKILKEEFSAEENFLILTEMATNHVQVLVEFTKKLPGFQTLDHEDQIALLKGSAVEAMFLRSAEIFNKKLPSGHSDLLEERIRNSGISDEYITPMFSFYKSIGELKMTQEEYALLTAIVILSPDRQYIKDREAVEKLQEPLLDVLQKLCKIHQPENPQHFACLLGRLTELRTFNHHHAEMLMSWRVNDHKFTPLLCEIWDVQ
Chain of Peroxisome proliferator-activated receptor delta (Homo sapiens) (Q03181 whole entry, looked up): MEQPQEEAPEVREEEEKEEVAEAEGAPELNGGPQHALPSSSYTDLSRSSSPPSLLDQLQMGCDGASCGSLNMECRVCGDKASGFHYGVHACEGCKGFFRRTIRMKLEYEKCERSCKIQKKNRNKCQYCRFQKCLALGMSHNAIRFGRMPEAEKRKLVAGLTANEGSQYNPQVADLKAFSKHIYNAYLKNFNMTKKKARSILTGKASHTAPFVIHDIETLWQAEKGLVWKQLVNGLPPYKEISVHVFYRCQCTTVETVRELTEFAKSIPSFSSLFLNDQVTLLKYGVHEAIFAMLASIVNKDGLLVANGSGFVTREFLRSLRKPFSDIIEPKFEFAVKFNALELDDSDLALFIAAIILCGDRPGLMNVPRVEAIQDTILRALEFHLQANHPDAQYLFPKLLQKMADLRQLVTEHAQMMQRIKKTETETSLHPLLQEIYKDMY
Chain of Vitamin D3 receptor (Homo sapiens) (P11473 whole entry, looked up): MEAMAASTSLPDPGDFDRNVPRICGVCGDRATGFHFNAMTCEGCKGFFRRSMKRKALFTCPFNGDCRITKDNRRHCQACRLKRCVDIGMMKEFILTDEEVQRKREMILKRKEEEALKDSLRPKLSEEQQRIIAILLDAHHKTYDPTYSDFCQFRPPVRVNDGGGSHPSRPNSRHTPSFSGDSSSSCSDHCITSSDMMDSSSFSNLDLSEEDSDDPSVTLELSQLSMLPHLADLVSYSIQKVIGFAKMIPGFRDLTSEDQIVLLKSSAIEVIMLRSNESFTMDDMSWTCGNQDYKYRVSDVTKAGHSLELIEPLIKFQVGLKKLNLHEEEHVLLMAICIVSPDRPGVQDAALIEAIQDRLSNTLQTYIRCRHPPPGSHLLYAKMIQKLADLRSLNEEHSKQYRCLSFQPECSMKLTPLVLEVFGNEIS

Compound | Potency [1] | Potency [2] | Potency [3] | Potency [4] | Potency [5] | Potency [6] | Potency [7] | Potency [8] | Potency [9] | Potency [10]
CCCNC(C)C(=O)Nc1ccccc1C (configuration not stated) | inactive | inactive | inactive | inactive | inactive | inactive |  |  |  | 
O=S(=O)(O)c1ccc2nc(-c3ccccc3)[nH]c2c1 | 8.29 µM (active) | inactive | inactive | 7.39 µM (active) |  |  | inactive | inactive |  | 
CC1=CC(=O)c2ccccc2C1=O | 19.5 µM (active) and 26.6 µM (active) |  | 33500 nM (active) |  |  |  | 24.5 µM (active) |  | 19.5 µM (active) | 
O=C(OCc1ccccc1)c1ccc(O)cc1 | inactive |  |  | inactive |  |  | inactive | inactive | inactive | 
Cc1cccc([N+](=O)[O-])c1C(=O)O | inactive | inactive | inactive | inactive | inactive |  | inactive | inactive |  | inactive
O=C1CC2(CCCC2)CC(=O)N1CCCCN1CCN(c2ncccn2)CC1 | inactive |  |  | inactive | inactive |  | 24.5 µM (active) and inactive | inactive | inactive | 
Cc1ccc(S(=O)(=O)Oc2ccc(N=Nc3ccc(-c4ccc(N=Nc5c(O)ccc6cc(S(=O)(=O)O)cc(S(=O)(=O)O)c56)c(C)c4)cc3C)cc2)cc1 | inactive | inactive | inactive | inactive |  | inactive | inactive | inactive |  | 
CC1COC(=O)O1 (configuration not stated) | inactive | inactive |  | inactive | inactive | inactive | inactive | inactive |  | 
CC(=O)O[C@]1(C(C)=O)CC[C@H]2[C@@H]3C[C@H](C)C4=CC(=O)CC[C@]4(C)[C@H]3CC[C@@]21C | inactive | inactive | inactive | inactive |  | inactive |  | inactive |  | 
CC(C)(C)c1cc(C(C)(C)C)c(O)c(C(C)(C)C)c1 | 49 µM (active) | inactive | inactive | inactive |  |  |  | inactive |  | 
CCn1cc(C(=O)O)c(=O)c2cc(F)c(N3CCNC(C)C3)c(F)c21 (configuration not stated) | inactive | inactive | inactive | inactive |  |  | inactive |  |  | 
COc1ccc(Cc2cnc(N)nc2N)cc1OC | inactive | inactive | inactive | inactive | inactive | inactive | inactive | inactive |  | 
c1ccc2cc3c(ccc4ccccc43)cc2c1 | inactive |  |  | inactive | inactive | inactive | inactive | inactive | inactive | 
Oc1c(Cl)cc(Cl)c(Cl)c1Cc1c(O)c(Cl)cc(Cl)c1Cl | 27.5 µM (active) and 13.3 µM (active) |  |  | 48.9 µM (active) |  |  | 21.8 µM (active) and 24.5 µM (active) | inactive | 38.8 µM (active) and 24.5 µM (active) | 
CC[C@H]1CN2CCc3cc(OC)c(OC)cc3[C@@H]2C[C@@H]1C[C@H]1NCCc2cc(OC)c(OC)cc21 | 43.8 µM (active) | inactive | 438 nM (active) | inactive | inactive | 0.492 µM (active) |  |  |  | 
Cc1c2oc3c(C)ccc(C(=O)N[C@@H]4C(=O)N[C@H](C(C)C)C(=O)N5CCC[C@H]5C(=O)N(C)CC(=O)N(C)[C@@H](C(C)C)C(=O)O[C@@H]4C)c3nc-2c(C(=O)N[C@@H]2C(=O)N[C@H](C(C)C)C(=O)N3CCC[C@H]3C(=O)N(C)CC(=O)N(C)[C@@H](C(C)C)C(=O)O[C@@H]2C)c(N)c1=O (I: T[dV]P[Sar][NMeV] / II: T[dV]P[Sar][NMeV]; ester I:1-I:C, II:1-II:C; linker I:N-II:N via Actinocin(9to1)) | 26.8 µM (active) and inactive | inactive | 1.7 nM (active) and 11.9 nM (active) | inactive | inactive |  |  |  |  | 
CC(C)CCOC(=O)c1ccc(N(C)C)cc1 | inactive | inactive | inactive | inactive | inactive | inactive |  |  |  | 
O=C(O)c1cn(-c2ccc(F)cc2)c2cc(N3CCNCC3)c(F)cc2c1=O | inactive | inactive | inactive | inactive |  |  | inactive |  |  | 
CCCCOCCOC(=O)c1ccccc1C(=O)OCCOCCCC | 47.9 µM (active) and inactive | inactive | inactive | inactive | inactive | inactive |  | inactive |  | 
CCCCC(CC)COC(=O)CC(C(=O)OCC(CC)CCCC)S(=O)(=O)O (configuration not stated) | 37.4 µM (active) and 24.5 µM (active) |  | inactive | 43.6 µM (active) | inactive | inactive | 52.9 µM (active) and 43.6 µM (active) |  | 15.5 µM (active) | 
Cc1cc(Cc2cc(C)cc(C(C)(C)C)c2O)c(O)c(C(C)(C)C)c1 | 17.5 µM (active) and 15.5 µM (active) | inactive |  | inactive | inactive |  | 21.9 µM (active) | inactive |  | 
Cc1cc(C(C)(C)C)c(O)c(C(C)(C)C)c1 | 43.8 µM (active) and inactive | inactive | inactive | inactive |  |  |  | inactive |  | 
COC(=O)[C@H]1[C@H]2C[C@@H]3c4[nH]c5cc(OC)ccc5c4CCN3C[C@H]2C[C@@H](OC(=O)c2cc(OC)c(OC)c(OC)c2)[C@@H]1OC | 17.9 µM (active) |  | inactive | inactive |  |  | 22.5 µM (active) |  | 17.9 µM (active) | 
CCN(CC)C(=S)SSC(=S)N(CC)CC | 110 nM (active) and 44.7 nM (active) and 150 nM (active) |  | 87.1 nM (active) | 222 nM (active) and 188 nM (active) |  |  | 0.0915 µM (active) |  | 123 nM (active) and 39.8 nM (active) and 150 nM (active) | 
O=c1n(CC2CO2)c(=O)n(CC2CO2)c(=O)n1CC1CO1 (configuration not stated) | inactive | inactive |  | inactive | inactive |  |  |  | inactive | 
COc1cc(C(=S)N2CCOCC2)ccc1O | inactive | inactive | inactive | inactive |  |  |  |  |  | 
CCc1cc(C(C)(C)C)c(O)c(C(C)(C)C)c1 | inactive | inactive | inactive | inactive | inactive | inactive | inactive | inactive |  | inactive
Nc1cc(S(=O)(=O)O)cc2cc(S(=O)(=O)O)cc(O)c12 | inactive |  |  | inactive | 24.4 µM (active) | inactive | inactive | inactive | inactive | 
